JMJD2A Tudor: qHTS Assay for Inhibitors of JMJD2A-Tudor Domain | Potency, µM (highest dose often 114 µM), inactives show at the top dose activity change, negative = inhibition, usual class: inhibitors | AlphaScreen JMJD2A-Tudor / H3K4me3 peptide binding | Lysine-specific demethylase 4A (Homo sapiens), O75164 | actives 4.4% (n = 390,000); note: % is set by controls: 0 for no effect and ±100 for the full control effect; nearly all actives have a fitted effect of over 50% in size
G9a inh: qHTS Assay for Inhibitors of Histone Lysine Methyltransferase G9a. Histone-lysine N-methyltransferase EHMT2 (Homo sapiens), Q96KQ7. actives 8.8% (n = 350,000). Potency, µM (series often up to 102 µM), for inactives: at the top dose activity, negative = inhibition, hits mostly inhibitors. G9a H3K9 monomethylation, AlphaScreen, 2 h; note: % is set by controls: 0 for no effect and ±100 for the full control effect; nearly all actives have a fitted effect of over 75% in size
Target sequence (Q96KQ7 913-1193 limits assumed): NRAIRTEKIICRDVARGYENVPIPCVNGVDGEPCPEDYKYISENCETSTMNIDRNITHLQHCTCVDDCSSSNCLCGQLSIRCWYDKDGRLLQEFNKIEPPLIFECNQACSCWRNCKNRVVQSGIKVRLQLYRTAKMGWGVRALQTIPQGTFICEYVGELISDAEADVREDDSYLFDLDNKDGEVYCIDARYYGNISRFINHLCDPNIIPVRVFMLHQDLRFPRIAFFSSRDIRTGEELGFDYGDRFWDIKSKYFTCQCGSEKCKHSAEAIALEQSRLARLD
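Enzyme 20 nM + cpd, 15 min RT; add b-H3K9 pep 500 nM / SAM 20 uM; 2 h RT; anti-H3K9me1 Ab 0.5 ug/mL + SA donor / anti-rabbit acceptor beads 20 ug/mL each, 10 min; AlphaScreen read.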
GLS inhibitor: qHTS for Inhibitors of Glutaminase (GLS). Glutaminase kidney isoform, mitochondrial (Homo sapiens), O94925. GLS enzymatic activity, qHTS titration. Potency, µM (titrated, usually from 45.5 µM), for inactives: at the highest dose activity change, negative = inhibition, usual class: inhibitors. actives 0.21% (n = 410,000). AID 624170, 2012; note: % is set by controls: 0 for no effect and ±100 for the full control effect
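Human kidney-isoform GLS in 45 mM KH2PO4 pH 8.2, 0.02% Tween-20, with compound, started with 1mM L-Glutamine (added stock). Glutamate oxidase/HRP/Amplex red coupled fluorescence read at start and after 30 min at RT.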
HP1b chromo inh: HTS for Inhibitors of HP1-beta Chromodomain Interactions with Methylated Histone Tails. Chromobox protein homolog 1 (Homo sapiens), P83916. AlphaScreen HP1-beta / biotin-H3K9me3 peptide binding. AID 540317, 2011. actives 0.56% (n = 390,000). Potency, µM (highest dose often 114 µM), for inactives: at the highest dose activity change, negative = inhibition, usual class: inhibitors; note: nearly all actives have a fitted effect of over 70% in size
Target sequence (P83916 whole entry, looked up): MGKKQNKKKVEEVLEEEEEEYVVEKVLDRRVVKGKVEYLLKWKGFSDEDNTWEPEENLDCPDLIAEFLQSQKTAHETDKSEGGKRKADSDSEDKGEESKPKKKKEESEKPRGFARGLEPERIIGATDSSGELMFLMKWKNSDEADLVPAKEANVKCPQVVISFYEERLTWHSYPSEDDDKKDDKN
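AlphaScreen: HP1-beta (50 nM) preformed 30 min with biotin-H3(1-18)K9me3 peptide (50 nM) in PBS pH 7.4, 0.01% Tween-20. Compound added for 30 min at RT, then streptavidin donor/nickel chelate acceptor beads (10 ug/mL) for 30 min.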
BAZ2B inh: qHTS Assay for Inhibitors of BAZ2B; Bromodomain adjacent to zinc finger domain protein 2B (Homo sapiens), Q9UIF8; AlphaScreen BAZ2B-H3K14Ac peptide displacement; Potency, µM (series often up to 114 µM), without a hit: at the top dose activity change, negative = inhibition, most hits filed as inhibitors; actives 4.4% (n = 360,000); note: % is set by controls: 0 for no effect and ±100 for the full control effect; nearly all actives have a fitted effect of over 60% in size
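Complex of BAZ2B and biotin-H3K14Ac (50 nM apiece) forms over 30 min at RT, then faces library compounds up to 110 uM for another 30 min; AlphaScreen beads added, 20 min dark incubation, luminescence read.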
Active calls of the source: *; u = inconclusive; x = no result shown; [ ] = another dose, or the depositor's remark. This is a sample that favours compounds with a hit; in the whole collection about 10% have one here. Calls come from the whole dose curve; as a rule, active = well fitted curve in the direction sought with a large enough effect; inconclusive = small, poorly fitted or top-dose-only effect, or another doubt; inactive = no such curve, though single readings can be large; an effect the other way counts as inactive or inconclusive. Potency is the fitted concentration of half-maximal effect.

SMILES	JMJD2A Tudor	G9a inh	GLS inhibitor	HP1b chromo inh	BAZ2B inh
CCOC(=O)c1sc(NC(=O)COc2ccc3c(c2)OCO3)nc1C	1%	40µM*	-12%	43%	-2%
O=C(Nc1cccc(F)c1)N1CC2(CCN(C(=O)c3cc(C(F)(F)F)cc(C(F)(F)F)c3)CC2)C1	x	39%[12.7 µM]	x	x	x
O=C1Nc2ccc(C(F)(F)F)cc2N2CCCC12 (stereo unspecified)	x	11µM*	x	x	-2%
O=C(Cc1c[nH]c2ccccc12)N1CCN(c2ccccc2)CC1	-28%	u	23%	9%	-30%
Cc1ccc(C(=O)c2nc3c(n2O)CCCC3)cc1	35µM*	u	-1%	-2%	5%
CCOC(=O)NC1c2ccccc2Oc2ccccc21	-6%	x	8%	2%	2%
O=C(N/N=C/c1coc2ccccc2c1=O)c1ccncc1	-8%	16%	21%	53%	-14%
N#Cc1ccc(N)cc1OCCCN1CCCCC1	-10%	x	0%	18%	x
O=C(CN1C(=O)NC2(CCCCCCC2)C1=O)Nc1ccc(OC(F)F)cc1	-9%	x	-14%	34%	x
CC1CC(C)CN(CCCn2c(=S)[nH]c3ccccc3c2=O)C1 (stereo unspecified)	-15%	79µM*	-4%	50%	1%
COc1ccc(NC2CCCN(C(=O)COc3ccc(C)cc3)C2)cc1 (stereo unspecified)	u	16µM*	13%	-28%	u
COc1cccc(C(=O)NC(=S)Nc2ccc(N(C)C)cc2)c1	25µM*	10µM*	42%	u	10µM*
C=CCc1ccccc1OCC(=O)O	-18%	-16%[59 µM]	-3%	5%	-5%
CC1CC(C)CN(C(=O)C(C)N2CCN(S(=O)(=O)c3ccc(Br)s3)CC2)C1 (stereo unspecified)	-18%	x	-1%	11%	x
O=C(CNc1ccc(Br)cc1)NC(=O)NC1CCCCC1	-18%	u	11%	7%	-4%
Cc1cc(Cl)c2ccc3ccccc3c2n1	21%	25µM*	2%	27%	58%
Cc1ccc(C(=O)C2=C(O)C(=O)N(Cc3cccnc3)C2c2ccc(OC(C)C)cc2)o1 (stereo unspecified)	u	x	-4%	21%	u
C[C@@]12CC[C@@H]3c4ccc(O)cc4CC[C@H]3[C@H]1CC[C@H]2O	x	-4%[21.5 µM]	x	x	x
Cc1cc2nnc(SCC(=O)Nc3cccc(S(=O)(=O)N4CCOCC4)c3)n2c2ccccc12	-11%	50µM*	8%	15%	12%
CCN1CCN(c2cc(C)c3cc(NC(=O)/C=C/c4cccc(Cl)c4)ccc3n2)CC1	32µM*	11µM*	1%	-35%	u
Cc1cc(N/N=C2/CCCc3ccccc32)nc2ccccc12	u	50µM*	2%	18%	u
CC(C)CN1CCc2nc(N3CCN(C)CC3)ncc2C1	-30%	-3%[12.7 µM]	2%	43%	u
O=[N+]([O-])/C(C(=C(Cl)Cl)N1CCOCC1)=C1\NCCO1	-1%	x	3%	49%	u
CCc1nnc(NC(=O)C2Cc3ccccc3CN2S(=O)(=O)c2cccs2)s1 (stereo unspecified)	-34%	14µM*	3%	30%	-1%
O=C(O)c1ccc2c(=O)n(-c3ccccc3)c(=S)[nH]c2c1	6%	u	0%	47%	-19%
SMILES	JMJD2A Tudor	G9a inh	GLS inhibitor	HP1b chromo inh	BAZ2B inh
O=C(CSc1nc2ccccc2[nH]1)N/N=C/c1ccncc1	-16%	3%	-1%	-14%	-2%
Cc1ccc(C(=O)C2=C(O)C(=O)N(Cc3ccco3)C2c2ccc(N(C)C)cc2)o1 (stereo unspecified)	u	x	-4%	22%	35µM*
COc1ccc(C2=Nc3nc(-c4ccccc4)cn3C(c3ccc(OC)cc3)C2)cc1 (stereo unspecified)	-17%	22µM*	-16%	40%	-2%
COc1ccc(CNC(=O)CN2CCC(NC(=O)c3cccc(OC)c3)CC2)cc1	1µM*	x	u	-33%[57 µM]	x
O=C1C(=O)N(CCN2CCOCC2)C(c2ccc(Cl)cc2)/C1=C(/O)c1ccc(S(=O)(=O)N2CCOCC2)cc1 (stereo unspecified)	-4%	56µM*	0%	54%	24%
CC1=C(C(=O)Nc2ccccc2)C(c2ccc(O)cc2)n2nc(-c3ccc(Cl)cc3)nc2N1 (stereo unspecified)	-14%	16%[59 µM]	17%	32%	u
NC(=O)c1cc([N+](=O)[O-])c(Cl)cc1NCc1ccccn1	56µM*	11%[2.33 µM]	4%	10%	79µM*
Cc1ccc(NC(=O)Cn2c(=O)n(-c3ccc(Cl)c(Cl)c3)c(=O)c3c(C)c(C)sc32)c(C)c1	-10%	-14%[59 µM]	-7%	25%	1%
CC(C)(C)C1CCc2c(sc(NC(=O)c3cc4ccccc4c(=O)o3)c2C(N)=O)C1 (stereo unspecified)	-3%	10µM*	-6%	8%	4%[57.1 µM]
CCN=C1NN=C(c2cc(C)n(CCc3ccccc3)c2C)CS1	56µM*	u	0%	u	-38%
Cc1cc(Cl)c2oc(C(=O)NCCN3CCOC3=O)c(C)c2c1	-10%	-4%	-4%	31%	-15%
N#CC1=C(N)Oc2cc(N)ccc2C1c1ccccc1Cl (stereo unspecified)	-19%	x	-9%	25%	u
Clc1ccc(OCCN2CCCCC2)c(Cl)c1	5.6µM*	11µM*	10%	45µM*	50µM*
O=C(CCCl)Nc1cccc2cccnc12	79µM*	x	x	68%	x
CN(C)S(=O)(=O)c1cccc(NC(=S)N/N=C/C2CC=CCC2)c1 (stereo unspecified)	13µM*	5.6µM*	2%	38%	-25%
Clc1ccc(OCCCNCc2ccccc2)c2ccccc12	28µM*	x	-3%	u	50µM*
O=C(NN=Cc1ccccc1O)C(O)(c1ccccc1)c1ccccc1	-1%	x	7%	46%	x
Cc1cccc(C(=O)NC(=S)Nc2ccccc2C(=O)O)c1	-25%	45µM*	0%	u	-11%
CCc1ccccc1-n1nnnc1SCC(=O)Nc1cc(C)on1	-14%	u	-6%	3%	u
COc1cccc(-c2ncc3ccccc3c2COC(=O)c2ccco2)c1	-19%	4%[2.33 µM]	2%	27%	-32%
CCOC(=O)C1=C(C)N=c2s/c(=C/c3ccccc3)c(=O)n2C1c1ccc(OC)c(OC)c1 (stereo unspecified)	-2%	-2%[59 µM]	-10%	20%	9%

From PubChem BioAssay
